Sfp PPTase inh: blocks B. subtilis Sfp PPTase activity; Biochemical Sfp PPTase activity, qHTS; Potency, µM, usual class: inhibitors; 3.5% of 310,000 active; AID 1490;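 also: the enzyme is Sfp with the accession as filed and its product quenches rhodamine fluorescence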
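Fluorescence-quenching assay with 15 nM Sfp, 5 uM rhodamine-CoA and 12.5 uM BHQ-2-labelled ybbR peptide in pH 7.6 Hepes/MgCl2 buffer. Enzyme was pre-incubated with compound for 15 min at room temperature. Rate was taken from the 30-min fluorescence change (525/598 nm).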
L3MBTL1 block: L3MBTL1 (human) inhibition; Q9Y468; AlphaScreen L3MBTL1–H3K9me1 peptide binding; Potency, µM (series often up to 57.1 µM), hits mostly inhibitors; 0.66% of 230,000 active; also: nearly all actives have a fitted effect of over 60% in size
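AlphaScreen proximity signal between nickel-chelate acceptor and streptavidin donor beads (final 10 ug/mL) reports binding of 50 nM L3MBTL1 to 75 nM biotin-H3 K9me1 peptide; complex incubated with compounds 30 min at room temperature; cefsulodin titration as control.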
HP1b binding inh: blocks HP1-beta chromodomain binding to methylated histone tails | P83916 | AlphaScreen HP1-beta / biotin-H3K9me3 peptide binding | Potency, µM (titrated, usually from 114 µM), most hits filed as inhibitors | 0.56% of 390,000 active | AID 540317; also: nearly all actives have a fitted effect of over 70% in size
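AlphaScreen: HP1-beta (50 nM) preformed 30 min with biotin-H3(1-18)K9me3 peptide (50 nM) in PBS pH 7.4, 0.01% Tween-20. Compound added for 30 min at RT, then streptavidin donor/nickel chelate acceptor beads (10 ug/mL) for 30 min.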
G9a inh: inhibitors of human histone lysine methyltransferase G9a; Potency, µM (series often up to 102 µM), most hits filed as inhibitors; AID 504332; Q96KQ7; G9a H3K9 monomethylation, AlphaScreen, 2 h; 8.8% of 350,000 active; also: nearly all actives have a fitted effect of over 75% in size
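AlphaScreen read-out: biotin-H3K9 peptide (500 nM) methylation by 20 nM enzyme with 20 uM SAM, 2 h at room temperature after 15 min compound preincubation; anti-monomethyl H3K9 antibody plus donor/acceptor beads, 10 min dark.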
JMJD2A Tudor: inhibitors of human JMJD2A Tudor domain; 4.4% of 390,000 active; AlphaScreen JMJD2A-Tudor / H3K4me3 peptide binding; O75164; Potency, µM (titrated, usually from 114 µM), most hits filed as inhibitors; AID 504339; also: nearly all actives have a fitted effect of over 50% in size
BAZ2B inh: blocks human BAZ2B; Q9UIF8; AlphaScreen BAZ2B-H3K14Ac peptide displacement; Potency, µM (top dose mostly 114 µM), actives largely listed as inhibitors; 4.4% of 360,000 active; AID 504333; also: nearly all actives have a fitted effect of over 60% in size
Target sequence (Q9UIF8 whole entry, looked up): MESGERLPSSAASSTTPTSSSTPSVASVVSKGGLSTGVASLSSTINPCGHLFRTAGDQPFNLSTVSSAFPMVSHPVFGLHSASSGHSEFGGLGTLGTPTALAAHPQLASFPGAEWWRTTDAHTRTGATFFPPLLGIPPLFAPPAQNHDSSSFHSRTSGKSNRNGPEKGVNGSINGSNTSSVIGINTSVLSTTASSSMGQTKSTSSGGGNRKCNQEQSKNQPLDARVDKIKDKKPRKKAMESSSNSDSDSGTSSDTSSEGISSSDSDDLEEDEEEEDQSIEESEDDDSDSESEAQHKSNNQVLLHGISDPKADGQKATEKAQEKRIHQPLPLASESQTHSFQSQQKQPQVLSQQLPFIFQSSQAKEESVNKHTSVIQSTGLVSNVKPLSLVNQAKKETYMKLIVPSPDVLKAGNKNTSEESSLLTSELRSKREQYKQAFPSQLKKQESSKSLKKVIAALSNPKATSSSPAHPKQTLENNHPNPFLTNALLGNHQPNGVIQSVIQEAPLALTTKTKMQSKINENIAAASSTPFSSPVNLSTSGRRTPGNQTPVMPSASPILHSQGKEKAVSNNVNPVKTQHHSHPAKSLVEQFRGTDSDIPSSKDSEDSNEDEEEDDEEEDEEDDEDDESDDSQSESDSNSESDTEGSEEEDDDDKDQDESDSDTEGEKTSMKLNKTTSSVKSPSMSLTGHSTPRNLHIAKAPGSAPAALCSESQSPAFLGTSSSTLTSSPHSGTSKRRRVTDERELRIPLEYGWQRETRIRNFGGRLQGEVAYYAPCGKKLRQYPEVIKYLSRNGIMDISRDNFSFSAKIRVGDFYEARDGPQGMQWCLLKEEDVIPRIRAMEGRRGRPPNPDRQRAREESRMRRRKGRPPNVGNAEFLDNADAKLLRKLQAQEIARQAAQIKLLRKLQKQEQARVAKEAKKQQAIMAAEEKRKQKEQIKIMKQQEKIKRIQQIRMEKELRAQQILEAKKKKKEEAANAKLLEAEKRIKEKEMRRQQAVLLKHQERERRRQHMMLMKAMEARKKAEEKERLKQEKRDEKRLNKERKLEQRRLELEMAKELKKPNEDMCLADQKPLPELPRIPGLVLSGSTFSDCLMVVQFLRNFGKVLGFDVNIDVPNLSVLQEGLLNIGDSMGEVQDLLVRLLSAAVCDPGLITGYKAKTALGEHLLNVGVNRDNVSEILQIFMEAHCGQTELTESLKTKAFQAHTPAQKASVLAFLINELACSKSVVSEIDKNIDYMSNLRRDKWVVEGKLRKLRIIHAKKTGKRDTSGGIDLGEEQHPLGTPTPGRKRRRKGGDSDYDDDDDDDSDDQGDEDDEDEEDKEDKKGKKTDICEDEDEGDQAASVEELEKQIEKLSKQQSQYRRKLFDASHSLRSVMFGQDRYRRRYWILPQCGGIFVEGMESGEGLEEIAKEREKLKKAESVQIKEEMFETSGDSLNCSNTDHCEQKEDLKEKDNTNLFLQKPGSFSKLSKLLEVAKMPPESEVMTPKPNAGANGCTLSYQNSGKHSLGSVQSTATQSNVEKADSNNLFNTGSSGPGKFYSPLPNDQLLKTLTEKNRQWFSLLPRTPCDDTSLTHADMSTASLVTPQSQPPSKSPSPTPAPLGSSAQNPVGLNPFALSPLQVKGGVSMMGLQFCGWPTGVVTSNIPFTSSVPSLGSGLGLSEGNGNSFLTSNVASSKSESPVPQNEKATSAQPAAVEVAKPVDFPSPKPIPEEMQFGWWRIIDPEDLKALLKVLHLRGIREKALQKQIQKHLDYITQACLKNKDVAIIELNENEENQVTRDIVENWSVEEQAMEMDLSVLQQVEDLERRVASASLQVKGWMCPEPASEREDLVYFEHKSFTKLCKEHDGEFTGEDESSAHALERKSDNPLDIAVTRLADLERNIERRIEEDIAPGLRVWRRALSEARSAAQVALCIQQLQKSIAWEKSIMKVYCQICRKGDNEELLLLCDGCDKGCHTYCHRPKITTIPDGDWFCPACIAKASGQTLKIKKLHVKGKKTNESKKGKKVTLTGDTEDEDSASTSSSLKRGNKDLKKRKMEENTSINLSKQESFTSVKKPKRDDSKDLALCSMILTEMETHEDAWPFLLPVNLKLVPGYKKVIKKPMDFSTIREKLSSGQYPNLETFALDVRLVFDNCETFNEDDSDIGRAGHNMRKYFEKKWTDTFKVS
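Protein-peptide AlphaScreen: BAZ2B 50 nM, b-H3K14Ac 50 nM, 1x PBS pH 7.4 + 0.01% Tween-20. Preincubation 30 min RT; cpd 30 min RT (top 110 uM); beads 20 min RT, light-protected.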
Hits are given with their value; n = inactive; u = inconclusive; x = not tested or not shown; [ ] = dose if it differs, or a comment. Compounds with a hit are over-represented: about 12% of the library has one in this group of screens. Calls follow the shape of the dose curve; as a rule, active = well fitted curve in the direction sought with a large enough effect; inconclusive = small, poorly fitted or top-dose-only effect, or another doubt; inactive = no such curve, though single readings can be large; an effect the other way counts as inactive or inconclusive.

SMILES | Sfp PPTase inh | L3MBTL1 block | HP1b binding inh | G9a inh | JMJD2A Tudor | BAZ2B inh
O=C(Cn1c(=O)oc2ccccc21)Nc1n[nH]c(=S)s1 | 32µM | n | u | 1.3µM | 3.5µM | n
CCN1C(=O)[C@H]2[C@H]3[C@H](O)[C@H](O)C/C(=N/OCc4ccccc4)[C@H]3CC[C@@H]2C1=O | n | x | x | x | x | x
CN(Cc1nccn1C)C(=O)CC1C(=O)NCCN1Cc1ccccc1C(F)(F)F (stereo not given) | n | n | n | 50.1µM | n | n
N=C1/C(=C\c2coc3ccccc3c2=O)C(=O)N=C2SC(c3ccncc3)=NN12 | n | x | u | u | 56µM | u
O=C(C1CCN(CCc2ccccc2)CC1)N1CCOCC1 | x | x | n | x | n | x
O=[N+]([O-])c1ccc(C2=Nn3c(Cn4nnc5ccccc54)nnc3SC2)cc1 | 20µM | x | u | x | 56µM | n
Cc1ccc(CNC(=O)C2CCN(S(=O)(=O)c3c(C)noc3/C=C/c3ccccc3F)CC2)o1 | x | x | n | n | n | n
CCC(C(=O)N1CCN(c2cc(Cl)ccc2C)CC1)n1nc(C)c2sc3ccccc3c2c1=O (stereo not given) | x | x | n | n | n | n
CS(=O)(=O)c1ccc(CNC(=O)[C@H]2C[C@@H]2[C@H](NP(=O)(c2ccccc2)c2ccccc2)c2ccccc2)cc1 | n | x | x | x | x | x
S=C(NCCCN1CCOCC1)NC1CCCC1 | n | n | n | n | n | n
Cc1cc(C)n2cc(CSc3nnnn3-c3ccccc3)nc2n1 | n | n | n | n | n | n
CC(C)CNC(=O)COC(=O)c1c2c(nc3ccccc13)/C(=C/c1cccs1)CC2 | 45µM | u | n | u | n | n
COc1ccc(CCNC(=O)COC(=O)/C=C/c2cc(OC)c(OC)c(OC)c2)cc1OC | n | n | n | n | n | n
O=C(O)CN1C(=O)/C(=C\c2ccc(OC(=O)c3ccco3)cc2)SC1=S | 45µM | x | n | 8.9µM | u | n
Cc1cccc(Cl)c1NC(=S)NN | n | x | n | 3.5µM | n | n
CCOC(=O)c1c(Nc2cc(C)cc(C)c2)nnc(-c2ccccc2)c1-c1ccccc1 | x | x | n | 3.5µM | u | n
CCCC(=O)N(Cc1cc(=O)[nH]c2ccccc12)c1ccccc1OC | n | x | n | 45µM | n | n
c1nc(NCC2CCCO2)c2ccc(-c3ccc4c(c3)OCO4)cc2n1 (stereo not given) | x | x | x | x | 79µM | x
OC(CNCC1CCCO1)Cn1c2ccccc2c2ccccc21 (stereo not given) | n | n | n | u | n | n
OCCN1CCN(CCOc2cccc(Cl)c2)CC1 | n | n | n | x | u | u
C=CCOn1c(=O)c(-c2cc3ccccc3o2)[n+]([O-])c2ccccc21 | n | n | n | u | n[11.4 µM] | n
CCOc1ccc2nc(N(CCN(C)C)C(=O)c3ccc4c(c3)CCCC4)sc2c1 | 50µM | x | n | 40µM | 35µM | u
COc1cccc(/C=C/C(=O)c2ccc(C)c([N+](=O)[O-])c2)c1 | n | n | n | u | n | n
Cn1nnnc1Sc1ncnc2scc(-c3cc4ccccc4o3)c12 | x | n | n | n[0.501 µM] | u | n
Cc1nc2ccccc2c(=O)n1-c1ccc(F)c(NS(=O)(=O)c2ccccc2F)c1 | x | n | n | n | n | n
SMILES | Sfp PPTase inh | L3MBTL1 block | HP1b binding inh | G9a inh | JMJD2A Tudor | BAZ2B inh
Cc1ccc(C(C)C)c(OCC(=O)NNC(=O)Cn2[nH]c(=O)c3ccccc3c2=O)c1 | x | n | n | n | n | n
Nc1cc2c(cc1N)-c1ccccc1C2 | x | x | n | x | 8.9µM | x
Cn1cc(CCC(=O)N2CCCC(N3CCN(c4ccccc4F)CC3)C2)cn1 (stereo not given) | n | x | n | n | n | n
OC(CNCCc1ccc(C(F)(F)F)cc1)COC(c1ccccc1)c1ccccc1 (stereo not given) | 56.2µM | x | u | u | 12.6µM | 25.1µM
O=C(NCCOC(=O)C1COc2ccccc2O1)c1cccnc1 (stereo not given) | n | n | n | 50µM | 40µM | u
COc1ccc(C2C=C(c3ccc(Br)cc3)Nc3nc(N4C(=O)CCC4=O)nn32)cc1 (stereo not given) | n | n | n | 35µM | u | u
COc1cccc(C(=O)NCc2n[nH]c(=S)n2-c2cccc(C)c2)c1 | n | n | n | u | 18µM | n
COc1ccc(/C=C2\Oc3ccccc3C2=O)cc1 | x | n | n | x | n | x
COCCNC(=O)c1cccc(OC2CCN(Cc3cccc(SC)c3)CC2)c1 | n | n | n | n | n | n
C#CCOCCOCCOCCNc1nc(N2CCN(C(=O)C([C@@H](C)O)n3cc([C@@H](N)CCCCN)nn3)CC2)nc(N2CCN(C(=O)C([C@@H](C)O)n3cc([C@@H](N)CCCCN)nn3)CC2)n1 (stereo not given in full) | x | n | n | x | 50.1µM | x
COc1ccccc1NS(=O)(=O)c1cccc(C(=O)NN=C2CCCC2)c1 | n | n | n | n | n | n
CCc1cccc(NC(=O)c2cccc3c2C(=O)N(CC2CCCO2)C3)c1 (stereo not given) | n | n | n | x | n | n
CCCCNc1c(-c2ccc(OC)c(SC(C)CC)c2)nc2cc(C)ccn12 (stereo not given) | x | n | n | x | u | x
OCC1OC(n2cnc3c(=S)nc[nH]c32)CC1O (stereo not given) | x | x | u | x | 2.8µM | x
COc1cccc(-c2cn3c(n2)sc2cc(C(=O)NCCCc4ccccc4)ccc23)c1 | x | x | n | n | n | n
Cc1cccc(-n2c(=O)c3ccccc3n3c(=S)[nH]nc23)c1C | n | x | n | 1.1µM | 25µM | n
CCCCc1ccc(NC(=O)CSc2nc(=O)n(CCCN3CCOCC3)c3c2CCC3)cc1 | x | n | n | n | n | n
CC(C)C[C@@H](CNCC(=O)[C@H](CC(=O)O)NC(=O)c1[nH]cnc1C(=O)N[C@H](CN)CC(C)C)NC(=O)c1nc[nH]c1C(=O)N[C@@H](C)C(=O)O | x | x | n | x | u | x

Screens deposited in PubChem by National Center for Advancing Translational Sciences (NCATS).
